In all, about 68,000 compounds went through this assay and about 2,700 (4%) showed an effect of 50% or more. Only a selection was taken, and strong results are over-represented in it overall.

The test system of this experiment is Plasmodium berghei. The experiment can be described thus: Screen against P. berghei liver stage (PbLuc), transformed with Luciferase, at 2uM. The experiment is classed as functional, HepG2. To be noted: tested at 2 uM.
As to `COc1ccc(C)cc1CC(=O)Nc1cc(C)n[nH]1`, the INHIBITION was found to be -19.45%.
The value for `O=C(Cn1cccnc1=O)NCc1cccnc1OCC(F)(F)F` was 3.95%; that for `CC(Cn1cccn1)NCc1csc(Cc2ccccc2)n1` (stereo not drawn) was -44.51%; that for `COC(=O)CCNC(=O)c1coc(COc2ccc(F)cc2)n1` was 56.16%.
The figure for `O=C1NCC(C(=O)Nc2ncc(Cc3ccc(F)cc3)s2)N1` (stereo not drawn) is 21.39%; for `CC(C)C(O)C(C)(C)CNC(=O)NCc1ccc(-n2cncn2)cc1` (stereo not drawn) it is 53.19%; for `CCCc1nc(C)c(C(=O)NS(=O)(=O)c2cccnc2)s1` it is -25.2%.
`COc1ccc(C2CCCN2C(=O)NCCNc2ccccn2)cc1` (stereo not drawn): the INHIBITION was -34.82%.
The figure for `CC(C)Cc1noc(CNc2cccc(-c3nnnn3C)c2)n1` is -45.29%; for `CC(C)CN1CCCC1c1ccc(C(=O)Nc2cn(C)nn2)s1` (stereo not drawn) it is -28.11%; for `COc1cccc(-n2nnc(C(=O)N3CCOC(C)C3)c2C)c1` (stereo not drawn) it is 32.64%.
The value for `CCc1nnc(Nc2cc(C)nc(C3CCN(c4ncccn4)C3)n2)s1` (stereo not drawn) was -10.89%; that for `Cn1cc(N2CCC3(CCN(C(=O)[C@H]4CCCO4)C3)C2=O)cn1` (stereo partly drawn) was -28.81%.
The figure for `CS(=O)(=O)Cc1nc(CN2CC=C(c3ccccc3)CC2)cs1` is -4.26%; for `Cc1ccc(CCN2CCCC23Cc2ccccc2CNC3=O)cc1` (stereo not drawn) it is 57.24%.
Turning to `Cc1cc(CC(=O)NC2CCCN(Cc3ccccc3)C2=O)n[nH]1` (stereo not drawn), the INHIBITION came to -8.63%.
Consider `C1CCC(c2nnc3sc(C4CCCO4)nn23)C1` (stereo not drawn), for which the INHIBITION turned out to be -11.31%.
`O=C(NCC1CCC2(CCNCC2)CO1)c1cnccn1` (stereo not drawn): the INHIBITION stood at -13.14%.
For the molecule `Cc1cc(C(=O)N2C[C@@H]3C(CN(C)CCc4ccccn4)[C@@H]3C2)c(C)o1` (stereo partly drawn), the INHIBITION is 33.7%.
The value for `Fc1ccccc1Sc1ccccc1CNC1=NCCN1` was -39.75%; that for `COc1ccc(C)cc1CN1CCCC1c1noc(C2CC2)n1` (stereo not drawn) was -14.17%.
The figure for `COc1coc(CN2CCCC(CCc3ccc(F)cc3)C2)cc1=O` (stereo not drawn) is 30.44%.
The figure for `CC(NCc1ccncc1)c1cc(F)ccc1N1CCN(C)CC1` (stereo not drawn) is 24.88%.
Consider `c1sc(C2CCCCC2)nc1CN1CCn2c(nnc2C2CC2)C1`, for which the INHIBITION was 28.65%.
The value for `CN1CCCC(CCC(=O)N2CCc3c(nc(CC4CC4)[nH]c3=O)C2)C1` (stereo not drawn) was 10.1%; that for `Cc1c(C(=O)N2CC(=O)N(C)C2)nnn1-c1cccc2cccnc12` was 57.5%.
The figure for `Cc1nc(C)c(-c2ccn(CC(=O)Nc3cnn(C)n3)n2)s1` is 8.05%; for `O=C1C(Sc2nnnn2C2CC2)CCN1c1ccccc1F` (stereo not drawn) it is 21.82%; for `O=C(NCCN1CCCCC1=O)C1CCC(=O)N(C2CCCC2)C1` (stereo not drawn) it is 54.29%.
The figure for `c1cnc(N2C[C@H]3CN(CC4CCOC4)C[C@H]3C2)nc1` (stereo partly drawn) is 55.44%.
In the case of `COCC(O)CN1CCC(NC(=O)c2ccccc2Cl)CC1` (stereo not drawn), the INHIBITION is -41.8%.
The figure for `COCCCN1Cc2cccc(NC(=O)c3cc(F)ccc3F)c2C1` is -9.01%; for `CC(NC(=O)c1sccc1C1CC1)c1ccc2c(c1)CC(=O)N2` (stereo not drawn) it is 51.14%.
As to `CC(C)Oc1ccc(C(=O)N2CCCC2c2cnn(C)c2)cn1` (stereo not drawn), the INHIBITION was 15.13%.
The figure for `Cc1ccsc1CN1CCn2c(COc3cccnc3)cnc2C1C` (stereo not drawn) is 3.63%; for `CN(Cc1ccsc1)C(=O)CN1CCOC(Cn2cccn2)C1` (stereo not drawn) it is 62.46%.
In the case of `Cc1cc(C)n(CC2CCCN2C(=O)Cc2c(C)noc2C)n1` (stereo not drawn), the INHIBITION is 51.19%.
As for `CNC(=O)c1cccc(NC(=O)Cn2nc(-c3cccs3)oc2=O)c1`, the INHIBITION was 17.39%.
For the molecule `COCCn1ccnc1C1CCN(C(=O)c2cccc(COC)n2)CC1`, the INHIBITION is recorded as -2.69%.
The figure for `CCC(CC)c1cc(CNC(=O)N2CCC[C@@H]2CO)on1` is -1.89%; for `CC(C)CS(=O)(=O)CCNC(=O)Nc1cccc2ncccc12` it is -41.73%; for `Cc1nn(C)c(Oc2ccc(Cl)cc2)c1CN1CCOC(CN)C1` (stereo not drawn) it is 48.21%.
On to `Cc1ccnc(SCC(=O)Nc2csc3nc(=O)c(C)nn23)n1`, for which the INHIBITION was 35.42%.
The value for `[O-][S+](CCN1CCc2[nH]nc(C(F)(F)F)c2C1)c1ccccc1` (stereo not drawn) was -62.71%; that for `CCc1n[nH]c(C2CN(C(=O)c3nc(C)ncc3Cl)CCO2)n1` (stereo not drawn) was 63.95%.
The value for `O=C(Cc1cccc2ccccc12)N1CCC(Nc2cccnn2)CC1` was -58.05%; that for `Cc1ccc(-c2noc(C(O)CC(C)C)n2)nn1` (stereo not drawn) was -12.08%.
The figure for `CC(c1cccc(-c2ncc(C#N)c(N)n2)c1)N(C)C` (stereo not drawn) is -38.96%; for `Cc1nccn1-c1ncccc1NC(=O)CCOCC(C)C` it is 53.54%; for `COCCN1CCC2(CC1)CN(C(=O)c1cccs1)CCO2` it is 57.31%.
As for `Cc1nc(CCCNC(=O)C2CC(=O)N(C3CC3)C2)sc1C` (stereo not drawn), the INHIBITION was -52.42%.
The figure for `O=C1[C@H]2CN(Cc3ccc(F)cc3)C[C@H]2CN1c1cncnc1` is -20.89%.
The value for `CN(C)C1CCN(C(=O)NCc2ccccc2Cn2cncn2)CC1` was 9.05%; that for `O=C(c1cccnc1O)N(Cc1cccs1)CC1CCCO1` (stereo not drawn) was 64.9%; that for `CN(C)C(=O)c1cnc(-c2ccc3c(c2)OCO3)s1` was -197.6%.
The value for `COC1[C@@H]2CC[C@H]1CN(c1nc(C)nc3sccc13)C2` (stereo partly drawn) was 32.26%; that for `c1ncn(Cc2nnc(C3CCN(C4CCOCC4)CC3)n2C2CC2)n1` was -33.43%.
`CC(C)(C)c1n[nH]cc1CNC1CCC(OCC(F)(F)F)CC1` (stereo not drawn): the INHIBITION was -8.63%.
With `Cc1csc2c(=O)n(CCN3CCNCC3)cnc12`, the INHIBITION was 23.68%.
The value for `COCCNc1nc2c(c(NCc3ccncc3)n1)CCNCC2` was -21.16%; that for `CCc1noc(C(C)N2CCN(C)CC2)n1` (stereo not drawn) was 9.83%; that for `CCc1cnc(C)nc1NCC(O)CN1CCCCCC1` (stereo not drawn) was 80.68%.
The value for `FC(F)(F)C1CCc2nnc(CNCc3cccs3)n2C1` (stereo not drawn) was 58.98%.
The value for `O=C(CCNc1ncccn1)N1CCN(c2nccs2)CC1` was 9.41%; that for `Cc1nc(Nc2ccccn2)cc(N2CCN(S(C)(=O)=O)CC2)n1` was 18.99%.
Regarding `CCN1CCN(C(=O)c2nc(C)n(-c3ccccc3Cl)n2)CC1`, the INHIBITION came to -18.67%.
Consider `CNc1cc(C)nc(C2CN(Cc3cncs3)CCO2)c1` (stereo not drawn), for which the INHIBITION is listed as -29.68%.
On to `COc1cc(N2C[C@H]3CN(Cc4ccccn4)C[C@H]3C2)ncn1`, for which the INHIBITION is recorded as -37.2%.

(Values after ChEMBL document CHEMBL4513216, “Probing the Open Global Health Chemical Diversity Library for Multistage-Active Starting Points for Next-Generation Antimalarials” (ACS Infect Dis, 2020).)
